# Measured values from PubChem BioAssay (NCATS).
# Records with an inconclusive call do not appear. Calls of active or inactive are those of the source. Calls come from the whole dose curve; as a rule, active = well fitted inhibition curve with a large enough effect; inconclusive = small, poorly fitted or top-dose-only effect; inactive = flat fitted curve, though single readings scatter.
# System: N140
# Assay: qHTS profiling for inhibitors of Plasmodium falciparum proliferation (AID 504749); note: nearly all actives have a fitted effect of over 60% in size;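 for activity, negative = inhibition: 0% = DMSO vehicle and full inhibition = artemisinin control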
# Details: P. falciparum in erythrocytes, SYBR Green DNA, 72 h; series mostly up to 28.7 µM; activity, negative = inhibition: at the top concentration
# How it was run: (§1)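 Readout was DNA-dye fluorescence from lysed cultures, ex 485/em 535 nm. Parasitized red cells had grown 72 h with compound; data scaled between 0.29 uM artemisinin and DMSO wells and corrected using vehicle-only plates.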
# Potency is the fitted concentration of half-maximal effect.
Structure (SMILES),"activity, negative = inhibition",Potency
CN(C)[C@H]1C(=O)C(C(=O)NCN2CCCC2)=C(O)[C@]2(O)C(=O)C3=C(O)c4c(O)cccc4[C@](C)(O)[C@H]3C[C@H]12,4.01% (inactive),–
C[C@]12CC[C@H]3c4ccc(O)cc4CC[C@@H]3[C@H]1CC[C@@H]2OC(=O)CCC1CCCC1,–,12.6 µM (active)
Cc1cn([C@H]2C[C@H](N=[N+]=[N-])[C@H](CO)O2)c(=O)[nH]c1=O,-3.03% (inactive),–
O=C(O)[C@@H](S)[C@H](S)C(=O)O,–,7.94 µM (active)
CC(C)(C)NC[C@@H](O)c1ccc(O)c(CO)n1,2.18% (inactive),–
NS(=O)(=O)c1cc2c(cc1Cl)N[C@H](Cc1ccccc1)NS2(=O)=O,2.52% (inactive),–

# System: P93_24
# Assay: as above
# Details: P. falciparum in erythrocytes, SYBR Green DNA, 72 h; series mostly up to 28.7 µM; activity, negative = inhibition: at the top concentration
# How it was run: as §1
Structure (SMILES),"activity, negative = inhibition",Potency
CN(C)[C@H]1C(=O)C(C(=O)NCN2CCCC2)=C(O)[C@]2(O)C(=O)C3=C(O)c4c(O)cccc4[C@](C)(O)[C@H]3C[C@H]12,-9.78% (inactive),–
Cc1cn([C@H]2C[C@H](N=[N+]=[N-])[C@H](CO)O2)c(=O)[nH]c1=O,2.17% (inactive),–
O=C(O)[C@@H](S)[C@H](S)C(=O)O,–,4.47 µM (active)
CC(C)(C)NC[C@@H](O)c1ccc(O)c(CO)n1,7.02% (inactive),–
NS(=O)(=O)c1cc2c(cc1Cl)N[C@H](Cc1ccccc1)NS2(=O)=O,-0.644% (inactive),–

# System: P94_40
# Assay: as above
# Details: P. falciparum in erythrocytes, SYBR Green DNA, 72 h; series mostly up to 28.7 µM; activity, negative = inhibition: at the top concentration
# How it was run: as §1
Structure (SMILES),"activity, negative = inhibition",Potency
CN(C)[C@H]1C(=O)C(C(=O)NCN2CCCC2)=C(O)[C@]2(O)C(=O)C3=C(O)c4c(O)cccc4[C@](C)(O)[C@H]3C[C@H]12,-7.04% (inactive),–
C[C@]12CC[C@H]3c4ccc(O)cc4CC[C@@H]3[C@H]1CC[C@@H]2OC(=O)CCC1CCCC1,-14.4% (inactive),–
Cc1cn([C@H]2C[C@H](N=[N+]=[N-])[C@H](CO)O2)c(=O)[nH]c1=O,13.7% (inactive),–
O=C(O)[C@@H](S)[C@H](S)C(=O)O,–,4.47 µM (active)
CC(C)(C)NC[C@@H](O)c1ccc(O)c(CO)n1,13.7% (inactive),–
NS(=O)(=O)c1cc2c(cc1Cl)N[C@H](Cc1ccccc1)NS2(=O)=O,-7.25% (inactive),–

# System: PAD
# Assay: as above
# Details: P. falciparum in erythrocytes, SYBR Green DNA, 72 h; series mostly up to 28.7 µM; activity, negative = inhibition: at the top concentration
# How it was run: as §1
Structure (SMILES),"activity, negative = inhibition",Potency
CN(C)[C@H]1C(=O)C(C(=O)NCN2CCCC2)=C(O)[C@]2(O)C(=O)C3=C(O)c4c(O)cccc4[C@](C)(O)[C@H]3C[C@H]12,-2.88% (inactive),–
C[C@]12CC[C@H]3c4ccc(O)cc4CC[C@@H]3[C@H]1CC[C@@H]2OC(=O)CCC1CCCC1,–,10 µM (active)
Cc1cn([C@H]2C[C@H](N=[N+]=[N-])[C@H](CO)O2)c(=O)[nH]c1=O,15% (inactive),–
O=C(O)[C@@H](S)[C@H](S)C(=O)O,–,8.91 µM (active)
CC(C)(C)NC[C@@H](O)c1ccc(O)c(CO)n1,1.08% (inactive),–
NS(=O)(=O)c1cc2c(cc1Cl)N[C@H](Cc1ccccc1)NS2(=O)=O,1.19% (inactive),–

# System: PC15
# Assay: as above
# Details: P. falciparum in erythrocytes, SYBR Green DNA, 72 h; series mostly up to 28.7 µM; activity, negative = inhibition: at the top concentration
# How it was run: as §1
Structure (SMILES),"activity, negative = inhibition",Potency
CN(C)[C@H]1C(=O)C(C(=O)NCN2CCCC2)=C(O)[C@]2(O)C(=O)C3=C(O)c4c(O)cccc4[C@](C)(O)[C@H]3C[C@H]12,-0.947% (inactive),–
C[C@]12CC[C@H]3c4ccc(O)cc4CC[C@@H]3[C@H]1CC[C@@H]2OC(=O)CCC1CCCC1,–,12.6 µM (active)
Cc1cn([C@H]2C[C@H](N=[N+]=[N-])[C@H](CO)O2)c(=O)[nH]c1=O,8.06% (inactive),–
CC(C)(C)NC[C@@H](O)c1ccc(O)c(CO)n1,4.62% (inactive),–
NS(=O)(=O)c1cc2c(cc1Cl)N[C@H](Cc1ccccc1)NS2(=O)=O,-1.53% (inactive),–

# System: PC26
# Assay: as above
# Details: P. falciparum in erythrocytes, SYBR Green DNA, 72 h; series mostly up to 28.7 µM; activity, negative = inhibition: at the top concentration
# How it was run: as §1
Structure (SMILES),"activity, negative = inhibition",Potency
CN(C)[C@H]1C(=O)C(C(=O)NCN2CCCC2)=C(O)[C@]2(O)C(=O)C3=C(O)c4c(O)cccc4[C@](C)(O)[C@H]3C[C@H]12,1.34% (inactive),–
Cc1cn([C@H]2C[C@H](N=[N+]=[N-])[C@H](CO)O2)c(=O)[nH]c1=O,1.01% (inactive),–
O=C(O)[C@@H](S)[C@H](S)C(=O)O,–,8.49 µM (active)
CC(C)(C)NC[C@@H](O)c1ccc(O)c(CO)n1,2.39% (inactive),–
NS(=O)(=O)c1cc2c(cc1Cl)N[C@H](Cc1ccccc1)NS2(=O)=O,0.0982% (inactive),–

# System: PC49
# Assay: as above
# Details: P. falciparum in erythrocytes, SYBR Green DNA, 72 h; series mostly up to 28.7 µM; activity, negative = inhibition: at the top concentration
# How it was run: as §1
Structure (SMILES),"activity, negative = inhibition",Potency
CN(C)[C@H]1C(=O)C(C(=O)NCN2CCCC2)=C(O)[C@]2(O)C(=O)C3=C(O)c4c(O)cccc4[C@](C)(O)[C@H]3C[C@H]12,12.3% (inactive),–
C[C@]12CC[C@H]3c4ccc(O)cc4CC[C@@H]3[C@H]1CC[C@@H]2OC(=O)CCC1CCCC1,-6.2% (inactive),–
Cc1cn([C@H]2C[C@H](N=[N+]=[N-])[C@H](CO)O2)c(=O)[nH]c1=O,2.34% (inactive),–
O=C(O)[C@@H](S)[C@H](S)C(=O)O,–,11.2 µM (active)
CC(C)(C)NC[C@@H](O)c1ccc(O)c(CO)n1,18.5% (inactive),–
NS(=O)(=O)c1cc2c(cc1Cl)N[C@H](Cc1ccccc1)NS2(=O)=O,12.2% (inactive),–

# System: SC27B
# Assay: as above
# Details: P. falciparum in erythrocytes, SYBR Green DNA, 72 h; series mostly up to 28.7 µM; activity, negative = inhibition: at the top concentration
# How it was run: as §1
Structure (SMILES),"activity, negative = inhibition",Potency
CN(C)[C@H]1C(=O)C(C(=O)NCN2CCCC2)=C(O)[C@]2(O)C(=O)C3=C(O)c4c(O)cccc4[C@](C)(O)[C@H]3C[C@H]12,11% (inactive),–
C[C@]12CC[C@H]3c4ccc(O)cc4CC[C@@H]3[C@H]1CC[C@@H]2OC(=O)CCC1CCCC1,-21% (inactive),–
Cc1cn([C@H]2C[C@H](N=[N+]=[N-])[C@H](CO)O2)c(=O)[nH]c1=O,5.12% (inactive),–
O=C(O)[C@@H](S)[C@H](S)C(=O)O,–,11.2 µM (active)
CC(C)(C)NC[C@@H](O)c1ccc(O)c(CO)n1,4.3% (inactive),–
NS(=O)(=O)c1cc2c(cc1Cl)N[C@H](Cc1ccccc1)NS2(=O)=O,-2.7% (inactive),–
